Assay results published in ChEMBL document CHEMBL3988442, “University of Dundee, Small-Polar-MMV Screening Library” (2021).
Among all 48,000 compounds or so, about 13,000 (27%) showed an effect of 50% or more. Some of the results follow.

system: Wolbachia pipientis; assay: Anti-Wolbachia Cell-Based Screen; format: functional; design: scale not given: in the data most compounds retested in dose-response had high values; conditions: 5 µM

| Structure (SMILES) | Percent Effect [%] |
| --- | --- |
| COc1ccc(CN2CCc3ncnc(OC(C)C)c3CC2)cc1.O=C(O)C(F)(F)F | -22.8 |
| Cc1ccc2c(c1)C(NC(=O)N(C)C)CC21CCN(C(C)C)CC1.O=C(O)C(F)(F)F (centres undefined) | 100.3 |
| Cc1nc(N2CCN(C)CC2)ncc1C(=O)N1CCC(O)(CO)CC1 | -3.993 |
| Cc1ccccc1C(C)NC(=O)CN1CCN(Cc2cccs2)CC1 (centres undefined) | 6.89 |
| CC(=O)N1CCC(c2nc(Cc3ccccc3)no2)C1 (centres undefined) | -18.53 |
| Cn1ccnc1C1CCCN(C(=O)c2cc(F)cc(F)c2)C1 (centres undefined) | 106.9 |
| Cc1nn(C)c2c(NCc3ccccc3F)nc(C3CC3)nc12 | -10.39 |
| Cc1cnn(CC2CN(Cc3nnc(C4CC4)n3C)CCO2)c1 (centres undefined) | 99.89 |
| Cn1cc(C2CC(=O)NC23CCN(C(=O)C2CC=CC2)CC3)cn1 (centres undefined) | 98.1 |
| COCc1nc(C(=O)N2CCCCC2Cn2cc(C)cn2)cs1 (centres undefined) | 2.393 |
| CCOC(C)c1nc(CN2CCN(c3ncc(C)cn3)CC2)cs1 (centres undefined) | 0.6685 |
| O=C(NCCNc1cc(N2CCCC2)cnn1)Nc1ccccc1F | 106.6 |
| O=C(NCCN1CCOCC1)NCc1ncc(-c2ccccc2)o1 | 4.39 |
| Cc1c[nH]c(CN2CCCCC2CCn2ccnc2C)c(C)c1=O (centres undefined) | -47.12 |
| CC(=O)N1CC[C@H]2OCC[C@@H](C(=O)N3CCCCO3)[C@@H]2C1 | 7.512 |
| Cc1ccc(CNC(=O)CC2C(=O)NCCN2Cc2ccccc2C)s1 (centres undefined) | 4.539 |
| Cc1n[nH]c(C2CN(Cc3nnc(C4CC4)n3C)CCO2)n1 (centres undefined) | 1.096 |
| O=C1CCC2(CCCN(C(=O)c3ccco3)CC2)N1 (centres undefined) | -12.15 |
| O=C(c1cscn1)N1CCn2cnc(COCC3CC3)c2C1 | -4.402 |
| COc1ccccc1CC(=O)N1CCCC(c2nccn2CC(N)=O)C1 (centres undefined) | 0.4607 |
| Cc1nc(CCNC(=O)C2CC(=O)N(C(C)(C)C)C2)sc1C (centres undefined) | 2.949 |
| CN(C)CCCN(C)c1nccc(N2CCN[C@H]3CS(=O)(=O)C[C@H]32)n1 | -10.75 |
| Cc1nc(=O)c2ccccc2n1C1=CCN(CC(=O)NC(C)C)CC1 | 121.8 |
| Cc1ncsc1-c1nnc(C2CCN(Cc3cccc(F)c3F)CC2)o1 | 117.8 |
| Cc1cnc2n(c1=O)C(CC(=O)NCc1cccs1)CS2 (centres undefined) | 81.1 |

| Structure (SMILES) | Percent Effect [%] |
| --- | --- |
| COc1ccc(S(=O)(=O)N2C[C@@H]3CN(C)CCO[C@@H]3C2)cc1 | 104.2 |
| COCCn1cc(NCc2cccc3cn[nH]c23)cn1 | -36.74 |
| CC(C)(C)c1n[nH]c(C2CN(CCNC3CCCCC3)CCO2)n1 (centres undefined) | -7.813 |
| COCCn1cc(NC(=O)NCC(C)N2CCOCC2)cn1 (centres undefined) | -7.646 |
| Cc1n[nH]c(C2CN(Cc3ncc(C(C)C)o3)CCO2)n1 (centres undefined) | 3.962 |
| CS(=O)(=O)N1CCC(c2nnc3ccc(C(=O)N4CCCC4)cn23)C1 (centres undefined) | -3.487 |
| O=C(NC1CC1)c1cc(C2CC2)nc2onc(C3CCNCC3)c12 | 97.57 |
| COC(C)(C)CC(C)NC(=O)NC1CCN(Cc2ccccn2)CC1 (centres undefined) | 2.912 |
| CCOc1cccc(NC(=O)Cc2cccc(O)c2)n1 | -45.48 |
| CCn1cc(S(=O)(=O)NCC(c2ccccc2)N2CCOCC2)c(C)n1 (centres undefined) | 72.63 |
| C[C@@H](O)CNc1c(NCc2ccco2)c(=O)c1=O | 100.7 |
| Cn1cnc2c1CCN(Cc1csc(C3CCCC3)n1)C2 | 102.6 |
| CCCNC(=O)Cn1cc(C#N)c(=O)c2cc(Br)ccc21 | -9.356 |
| Cc1occc1C(=O)N1CC(C(=O)N2CCOCC2)C2(CCOCC2)C1 (centres undefined) | -11.45 |
| CNC(=O)N1CC[C@H]2N(C)CC[C@@]2(C(=O)Nc2ccccc2)CC1 | 2.294 |
| CNC(=O)c1[nH]nc2c1CN(c1cc(C3CCCNC3)nc(C)n1)CC2 (centres undefined) | -2.336 |
| Cc1nc(CN(C)C(=O)C2CC(=O)N(c3cccc(O)c3)C2)cs1 (centres undefined) | -3.806 |
| CC(C)(O)CN1CCN(C(=O)c2cccc3[nH]ncc23)CC1 | 5.71 |
| OC1(CN2CCC(Cc3ccccc3)CC2)CCC1 | -17.41 |
| O=C1CCOC[C@]2(CN(Cc3ccccc3)C[C@H]2c2ccccc2)N1 | 85.32 |
| CC(NC(=O)NCc1ccc(Cl)cc1)c1ccccn1 (centres undefined) | 9.197 |
| CS(=O)(=O)NC1CCCN(c2ccc(C#N)cn2)C1 (centres undefined) | 4.469 |
| CCOCCNc1nc(-c2ccncc2)nc2c1CCNCC2 | 0.459 |
| CN(C)c1nccc(NCc2cc(-c3ccco3)n[nH]2)n1 | 126.3 |
| CCn1ncnc1CN1CCC(CNC(=O)c2cccnc2O)C1 (centres undefined) | 102.6 |

| Structure (SMILES) | Percent Effect [%] |
| --- | --- |
| Cc1cc(CN(C)C(=O)C2CCCN(C(=O)c3cccs3)C2)no1 (centres undefined) | -2.385 |
| Cc1nc(C2CCCN(C(=O)c3ccc(N4CCCC4)nc3)C2)no1 (centres undefined) | -0.5946 |
| CN(C)C(=O)c1ccc2c(c1)N(C)C(CC(=O)NC(C)(C)CO)CO2 (centres undefined) | -1.046 |
| CC1c2ncc(COc3cccnc3)n2CCN1C(=O)C1=CCCC1.O=C(O)C(F)(F)F (centres undefined) | 6.564 |
| Cc1noc(C)c1CNC(=O)N1CCC(CN2CCC(C)CC2)CC1 | 0.5097 |
| CCN1CC(C(=O)N2CCN(c3nsc4ccccc34)CC2)CCC1=O (centres undefined) | 116.3 |
| O=C(O)C(F)(F)F.O=C1CC2(CCN(CC3CC3)C2)CN1c1ccc2c(c1)OCO2 (centres undefined) | -8.293 |
| COCCN1CC2(CCOCC2)c2cc(NC(=O)C3CC=CC3)ccc21.O=C(O)C(F)(F)F | 98.06 |
| CN(Cc1nnc2ccccn12)C(=O)CCC1CCCC1 | -7.535 |
| Cc1cc(C)nc(Nc2cccc(C3CCCN(C(C)C)C3)n2)n1 (centres undefined) | 76.23 |
| COc1cnc(N2CCCN(c3ccc(F)cc3)CC2)nc1 | 8.48 |
| CC(C)(C(=O)NCCC(=O)O)c1cccc(Br)c1 | -20.92 |
| Cc1nn(C)c2nc(N3CCCC3c3nccs3)sc12 (centres undefined) | 105.7 |
| C[C@@H]1CN(C2CCN(c3ccccc3F)CC2)C[C@]1(C)O | -10.13 |
| O=C(O)C(F)(F)F.O=C(O)C(F)(F)F.O=C(O)c1cc2c(nc1-c1ccoc1)CCN(Cc1ccco1)CC2 | 4.884 |
| Cc1nn(C)c(N(C)C)c1CNC1CCOc2c(F)cccc21 (centres undefined) | -12.9 |
| CC(C)c1nc2c(n1C)CCN(CC(=O)Nc1ccnn1C(C)C)C2 | 120.4 |
| Cc1cccc(-c2nc(C)nn2CN2CCN(S(C)(=O)=O)CC2)c1 | -9.044 |
| CC(C)c1noc(CCC(=O)N2CCN(C)CC2c2ccccc2)n1 (centres undefined) | 2.762 |
| CSCC1CCCN(c2ncnc3oc(C)nc23)C1 (centres undefined) | 100.1 |
| CC(=O)c1ccc(S(=O)(=O)N2CCC(c3n[nH]c(C)n3)CC2)cc1 | 9.052 |
| O=C(CCc1ccccc1)N1CC(n2cncn2)C1 | 125.3 |
| O=C(O)C(F)(F)F.O=C(c1ccc(F)cc1)N1CC[C@H]2[C@H]1CCN2CC1CCOCC1 | -29.44 |
| Cc1ccc(=O)n(CC2(O)CCN(Cc3cc(C)c(O)c(C)c3)CC2)n1.O=C(O)CC(O)(CC(=O)O)C(=O)O | -13.33 |
| CSc1cccc(CN(C)C(=O)CN2CCN(c3ncccn3)CC2)c1 | -6.038 |

| Structure (SMILES) | Percent Effect [%] |
| --- | --- |
| O=C(c1cnco1)N1CCCC(Cc2cccc3ncccc23)C1 (centres undefined) | -11.15 |
| CS(=O)(=O)CCC(=O)NC1CC(c2cccc(Cl)c2)C1 (centres undefined) | -6.793 |
| CCC[C@@H]1CN(S(=O)(=O)c2ccc3[nH]c(=O)[nH]c3c2)C[C@H]1NC(C)=O | -12.43 |
| Cc1cc(NC(=O)CNC(C)(C)c2ccc3c(c2)OCCO3)no1 | -9.405 |
| CCCN1CCC(NC(=O)NCCc2nc(CC)c(C)s2)CC1 | 16.1 |
| CN(Cc1ccsc1)C(=O)c1ccc(S(=O)(=O)NC(C)(C)C)cc1 | 98.59 |
| CC1CCN(C)c2ccccc2N1C(=O)c1ccc(=O)n(C)c1 (centres undefined) | -5.744 |
| CC(NC(N)=O)C(=O)NCc1cc(Br)ccc1F (centres undefined) | 3.265 |
| CC(=O)N1CCC2(C1)c1ccccc1S(=O)(=O)N2CCC(C)C (centres undefined) | 83.1 |
| CCc1nc(C2CCCN(C(=O)c3cccc(Cl)c3)C2)no1 (centres undefined) | 126.3 |
| CC(C)Nc1nc(N2CCCC2)nc2c1CN(C)CC2 | 109 |
| OCc1ccc(CN2CCC(n3cc(C4CCCCC4)nn3)CC2)o1 | 0.3058 |
| CC(NCc1ccc(Cl)o1)c1nnc2n1CCCC2 (centres undefined) | -1.685 |
| CC(=O)NC1CCN(c2ncnc3c2c(C)nn3C)C1 (centres undefined) | -10.72 |
| O=C1CCSCC(C(=O)N2CCCC2)N1 (centres undefined) | -10.11 |
| c1cc(-c2nc3c(c(NCCn4ccnn4)n2)CCNCC3)ccn1 | -0.7039 |
| COc1cccc(-c2n[nH]cc2C(=O)NC(C)CC(=O)O)c1 (centres undefined) | -19.78 |
| CCN1CCN(CCNc2nc3ccc(C)cc3c(=O)n2C)CC1 | 1.756 |
| Cc1n[nH]c(C)c1-c1cc(-c2cc[nH]c2)nc(N)c1C#N | 123.5 |
| Cn1c(-c2ccccc2Cl)nc2cc(C(=O)NC(CO)CO)cnc21 | -7.352 |
| O=C(O)C(F)(F)F.c1csc(CN2CCCn3nnc(COCC4CC4)c3C2)n1 | 3.459 |
| CCOCCCC(=O)N1CCN(c2cccc(OC)c2)C(C)C1 (centres undefined) | 5.389 |
| COCCC(=O)N1CCn2c(COCC3CC3)cnc2C1C (centres undefined) | -18.59 |
| Cc1cnn(CC2CCCN2C(=O)CCc2ccsc2)c1 (centres undefined) | -5.285 |
